Assay outcomes as filed in PubChem.
Hits are enriched below; roughly 4.8% of the tested compounds scored in any of these assays.
ssDAF-12 act – S. stercoralis DAF-12 activation, primary screen. HEK293 ssDAF-12/GRIP1 lit1-tk-luc reporter, luminescence; % of 3 µM dafachronic acid response. activation, % at 6.8 µM. actives 1% (n = 370,000). AID 652126;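 active = activation above the mean over all tested compounds plus 3 SD, cut at about 0.9% in these data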
DAX1 inh-1 – blocks DAX1 repression of SF-1 activated StAR promoter | HEK293T StAR-luciferase reporter, SF-1/DAX-1 repression relief | inhibition, % at 6.8 µM | actives 1.1% (n = 370,000) | AID 652010;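 active = inhibition above the mean over all tested compounds plus 3 SD, cut at about 3.6% in these data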;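 also: higher inhibition means more luminescence from relief of DAX-1 repression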
hcDAF12 agonist – activators of H. contortus DAF-12 nuclear receptor; HEK293 hcDAF-12 lit1-tk-luc reporter, luminescence; 0% DMSO, 100% Δ7-dafachronic acid; activation, % at 6.8 µM; actives 1.4% (n = 370,000); AID 652067;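 active = activation above the mean of all tested compounds plus 3 SD, cut at about 5.5% in these data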
DAX1 inh-2 – NR0B1 (DAX1) inhibition; HEK293 Gal4-DAX1 luciferase reporter, luminescence; actives 0.99% (n = 340,000); P51843; inhibition, % at 6.75 µM; AID 504766;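 active = inhibition above the mean over all tested compounds plus 3 SD, cut at about 4.2% in these data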;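 also: inhibition shows as a rise in luminescence from relieved DAX1 repression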
Target sequence (P51843 207-470 limits assumed): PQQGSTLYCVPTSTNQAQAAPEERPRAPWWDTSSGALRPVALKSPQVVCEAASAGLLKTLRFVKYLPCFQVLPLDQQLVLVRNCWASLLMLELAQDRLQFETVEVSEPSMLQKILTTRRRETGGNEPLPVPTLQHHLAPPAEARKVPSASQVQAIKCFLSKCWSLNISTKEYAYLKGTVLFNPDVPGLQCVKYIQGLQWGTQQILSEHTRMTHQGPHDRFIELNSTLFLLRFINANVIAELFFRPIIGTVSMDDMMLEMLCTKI
SMARCA2 activ – SMARCA2 function activation, primary screen | MG213 cells, MMTV-luciferase reporter, dexamethasone, overnight | activation, % at 9.1 µM | actives 1% (n = 370,000) | AID 652017; in the data active = activation above about 7.8%
hgDAF12 agonist – hgDAF-12 agonism, primary luciferase screen; activation, % at 6.8 µM; HEK293 GAL4-hgDAF12 UAS-luciferase reporter, agonist luminescence; normalized to butyrate control; AID 687014; actives 1.8% (n = 370,000);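 active = activation above a cutoff set at the mean of all screened compounds plus 3 SD, cut at about 10% in these data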
Numbers stand for hits; n = inactive; x = no result given.

SMILES | ssDAF-12 act | DAX1 inh-1 | hcDAF12 agonist | DAX1 inh-2 | SMARCA2 activ | hgDAF12 agonist
Cc1cc(Cl)ccc1NC(=S)Nc1ccccn1 | n | n | n | 4.3 | n | n
CCOc1cc(C(=S)N2CCOCC2)ccc1OC(=O)/C=C/c1ccc(OC)c(OC)c1 | n | n | n | n | n | 10.8
O=S(=O)(c1ccc(Cl)cc1)N1CCN(C(=S)Nc2ccc(F)c(Cl)c2)CC1 | n | n | n | n | n | n
COc1cccc(-c2cc(CNC(=O)[C@H]3O[C@@H](n4ccc(=O)[nH]c4=O)[C@H](O)[C@@H]3O)no2)c1 | n | n | n | x | n | n
COc1ccc(-n2c(COc3ccc(Cl)cc3)nnc2SCC(=O)Nc2ccc3c(c2)OCO3)cc1 | n | n | n | x | n | n
CCN(CC)c1ccc(/C=N/NC(=O)c2ccoc2C)c(O)c1 | n | n | n | n | n | 11.6
Cn1c(=NC(=O)CS(=O)(=O)c2ccccc2)sc2ccccc21 | n | n | n | n | n | n
CC1CN/C(=C\C(=O)c2ccc(Cl)cc2)C(=O)N1 (stereo not drawn) | n | n | n | n | n | 12.2
O=C(Nc1ccsn1)c1ccc(Cl)cc1Cl | n | n | n | 4.5 | n | 11.6
O=C1c2ccccc2C(=O)N1c1ccccc1 | n | n | n | 5.2 | n | n
COc1ccc(OC)c(S(=O)(=O)N2CCC(c3nc4ccccc4[nH]3)CC2)c1 | n | 4.1 | n | n | n | n
O=C(CCSCCc1ccccn1)Nc1ccc(Br)cc1F | 2.0 | n | n | n | n | n
COc1cccc(-c2nc(Cl)nc3cc(Cl)ccc23)c1 | n | n | n | x | n | n
CCOC(=O)N1CCN(C(=O)C2CC(c3ccccc3OC)=NO2)CC1 (stereo not drawn) | n | n | n | n | n | n
COc1ccc(-c2csc(NC(=O)COC(=O)c3ccco3)n2)cc1 | n | n | n | n | n | 11.3
CC(C)CC(=O)Nc1nnc(S(=O)(=O)N2c3ccccc3CC2C)s1 (stereo not drawn) | n | n | n | n | n | n
CC(C)[C@H](NC(=O)N1CC(=O)Nc2ccccc21)C(=O)N[C@@H](Cc1ccccc1)C(=O)O | n | n | n | 7.0 | n | n
O=C(CSc1nc2cc3ccccc3cc2[nH]1)Nc1ccc(F)cc1 | n | n | n | n | n | n
CNc1ccc(-c2cccc(C(C)=O)c2)cn1 | n | n | n | x | n | n
CNC(=O)COc1ncnc2scc(-c3ccc(F)cc3)c12 | n | n | n | n | n | n
C/C(=N\NC(=O)c1nn(C)cc1Br)c1cccc(NC(=O)C2CCCC2)c1 | n | n | n | n | n | 11.0
CCC(C)NC(=O)Cn1c(-c2ccccc2)cc(C(C)=O)c1C (stereo not drawn) | n | n | n | n | n | n
O=C(NCC(=O)N1CCOCC1)c1ccc(Br)o1 | n | 3.7 | n | n | n | n
CCC(=O)Nc1ccc2c(c1)Cc1cc([N+](=O)[O-])ccc1-2 | n | n | n | n | n | 11
Cc1ccc(C(=O)NCCc2ccc(S(=O)(=O)N3CCCC3)cc2)cc1 | n | n | n | n | n | n
SMILES | ssDAF-12 act | DAX1 inh-1 | hcDAF12 agonist | DAX1 inh-2 | SMARCA2 activ | hgDAF12 agonist
Cc1ccc2nc(-c3cccc(S(=O)(=O)N(C)C)c3)cn2c1 | n | n | n | n | n | 10.6
Nc1ncnc2c1ncn2[C@@H]1O[C@H](C(=O)N2CCC[C@@H]2C(=O)OCc2ccccc2)[C@@H](O)[C@H]1O | n | n | n | x | n | 11.6
CNS(=O)(=O)c1ccc(CNC[C@H]2O[C@@H](n3cc(C)c(=O)[nH]c3=O)C[C@@H]2O)cc1 | n | n | n | n | n | n
Cc1ccc(OCCCCCN2CCOCC2)c(Cl)c1 | n | n | n | 4.9 | n | n
COc1ccc(-c2cc(-c3ccccc3)c(-c3ccccc3)nn2)cc1 | n | n | n | x | n | n
Cc1cccc(OCc2nnc(SCC(=O)c3c(N)n(C4CC4)c(=O)[nH]c3=O)o2)c1 | n | n | n | n | n | n
Cc1ccc(SCCSc2nc(N)cc(=O)[nH]2)cc1 | n | n | n | n | n | n
CC1(C)Oc2ccc(NC(=O)c3ccco3)cc2O1 | n | n | n | n | n | 11
O=C1C=C(Nc2ccccc2C(=O)O)c2ccccc2C1=O | n | n | 6.3 | n | n | n
O=C(NC1=NCCS1)C1COc2ccccc2O1 (stereo not drawn) | n | n | n | n | n | n
Cc1cc(NC(=O)CSc2nnc(C)n2-c2ccccc2C)no1 | n | n | n | 4.2 | n | n
Cc1ccc(CNC(=O)CSc2ncc(C(=O)Nc3ccccc3)c(=O)n2C)cc1 | 1.6 | n | n | n | n | n
S=C1NCCN1CC1CCN(CCCC2CCCC2)CC1 | n | n | n | n | n | n
COc1cccc(C(=O)NCCS(=O)(=O)NCCc2ccccc2)c1 | n | 4.0 | n | n | n | n
COc1ccc(-c2nc3ccccc3n2OCC(=O)O)cc1 | n | n | n | n | n | 11
CC1CC(C)CN(C(=O)c2ccc3ccccc3c2)C1 (stereo not drawn) | n | n | n | n | n | n
CN(C)C(=O)C1=NOC2(C1)C(=O)Nc1ccccc12 (stereo not drawn) | n | n | n | x | n | n
CC(C)CC(=O)NC(=S)Nc1cccc(NC(=O)c2ccccc2)c1 | n | n | n | 7.3 | n | n
COC(=O)C1=C(C)N(Cc2ccccc2C(F)(F)F)C(=NCc2ccc3c(c2)OCO3)NC1c1ccccc1 (stereo not drawn) | n | n | n | x | n | n
O=[N+]([O-])c1cccc(N=Cc2sc3ccccc3c2O)c1 | n | n | n | x | n | n
Cc1ccc(Cc2nnc3n(-c4ccccc4)nc(C(=O)c4ccccc4)n3c2=O)cc1 | n | n | n | 7.0 | n | n
O=C(O)C1C2C=CC(C2)C1C(=O)Nc1ccc(Cl)c(Cl)c1 (stereo not drawn) | n | n | n | n | n | n
CCC(=O)Nc1ccc2oc(-c3ccccc3Br)nc2c1 | n | n | n | n | n | 11.0
O=C(CN1CCN(Cc2ccccc2)CC1)N1N=CCC1c1ccccc1 (stereo not drawn) | n | n | n | 4.8 | n | n
c1ccc(-c2cc3ccccc3cn2)cc1 | n | n | 6.2 | n | n | n
SMILES | ssDAF-12 act | DAX1 inh-1 | hcDAF12 agonist | DAX1 inh-2 | SMARCA2 activ | hgDAF12 agonist
CCOC(=O)c1c(-c2ccccc2)csc1NC(=O)c1ccc(S(=O)(=O)N2CCOCC2)cc1 | n | n | n | n | n | 11
CCCC(=O)N1CCC1(C)C(=O)Nc1cc(-c2ccccc2)nn1C (stereo not drawn) | n | 3.9 | n | x | n | 11.7
COc1cc(CN2C[C@@H](CO)O[C@@H](n3cnc4c(N5CCN(c6ccccc6)CC5)ncnc43)C2)cc(OC)c1OC | n | n | n | x | n | n
CNS(=O)(=O)c1ccc(NC(=O)c2ccoc2C)cc1 | n | n | n | n | n | n
O=C(C1CCC(Cn2c(=S)[nH]c3ccccc3c2=O)CC1)N1CCN(c2ccccc2)CC1 (stereo not drawn) | n | n | n | n | n | n
Cc1cc(C)c(NC(=O)Cn2nnc(C(=O)NCc3ccc4c(c3)OCO4)c2N)c(C)c1 | x | x | x | n | x | x
